Results reported in article PMC5700166.
Positions count from the first letter of the chain named.

Legend:
Assay in all cases: protein-binding microarray (PBM); PBM: ~300 nM protein, 6 mM HEPES pH 7.8, 80 mM KCl, 0.5 mM EDTA, 0.5 mM EGTA, 6% glycerol, 35 ng/ul poly-dIdC, 1% milk, 1 h, room temperature; Ap Aiptasia and Nv Nematostella (sea anemones) / Co Capsaspora / Aq Amphimedon (sponge) / Dm Drosophila / Hu human; RHD is the Rel homology domain; high values mean tight binding
Settings in all cases: dsDNA, one strand shown
GST-Ap-NF-kB RHD = target: T1, GST-Ap-NF-kB RHD (Exaiptasia pallida (Aiptasia), UniProt A0A913YAJ5 2-422)
T1 sequence: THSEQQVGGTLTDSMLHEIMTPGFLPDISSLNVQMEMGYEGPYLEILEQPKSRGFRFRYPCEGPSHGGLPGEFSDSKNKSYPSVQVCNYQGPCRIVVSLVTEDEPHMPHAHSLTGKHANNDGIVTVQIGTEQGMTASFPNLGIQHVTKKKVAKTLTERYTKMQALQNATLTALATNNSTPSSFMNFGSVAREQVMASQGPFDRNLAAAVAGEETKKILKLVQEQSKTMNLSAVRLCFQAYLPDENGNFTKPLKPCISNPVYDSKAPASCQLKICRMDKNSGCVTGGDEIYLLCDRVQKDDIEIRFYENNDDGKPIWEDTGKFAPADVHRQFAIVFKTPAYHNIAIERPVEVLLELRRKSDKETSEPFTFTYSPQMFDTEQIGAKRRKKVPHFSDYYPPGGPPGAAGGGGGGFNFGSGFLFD

[1] = target: T2, GST-Nv-NF-kB (Cys allele) (Nematostella vectensis, UniProt E5G601 2-411)
T2 sequence: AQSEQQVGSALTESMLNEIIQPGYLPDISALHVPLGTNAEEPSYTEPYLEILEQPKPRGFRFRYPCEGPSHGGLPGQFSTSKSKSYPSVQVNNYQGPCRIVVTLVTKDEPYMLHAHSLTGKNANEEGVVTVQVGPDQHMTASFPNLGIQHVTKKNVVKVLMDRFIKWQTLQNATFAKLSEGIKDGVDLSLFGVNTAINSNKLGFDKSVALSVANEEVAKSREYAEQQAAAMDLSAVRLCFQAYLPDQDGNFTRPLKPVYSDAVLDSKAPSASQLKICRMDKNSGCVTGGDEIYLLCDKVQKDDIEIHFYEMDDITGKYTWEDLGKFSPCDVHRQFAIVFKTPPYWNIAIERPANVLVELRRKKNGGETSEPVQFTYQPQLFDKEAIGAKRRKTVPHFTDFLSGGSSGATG

[2] = target: T3, GST-Nv-NF-kB (Ser allele) (Nematostella vectensis, UniProt A7UNT2 2-411)
T3 sequence: T2 sequence with Q21R, C66S, S207N, E215Q, V217A, E225K, A268E, D399E

GST-Co-NF-kB = target: T4, GST-Co-NF-kB (Capsaspora owczarzaki, UniProt F1ARL5 200-546)
T4 sequence: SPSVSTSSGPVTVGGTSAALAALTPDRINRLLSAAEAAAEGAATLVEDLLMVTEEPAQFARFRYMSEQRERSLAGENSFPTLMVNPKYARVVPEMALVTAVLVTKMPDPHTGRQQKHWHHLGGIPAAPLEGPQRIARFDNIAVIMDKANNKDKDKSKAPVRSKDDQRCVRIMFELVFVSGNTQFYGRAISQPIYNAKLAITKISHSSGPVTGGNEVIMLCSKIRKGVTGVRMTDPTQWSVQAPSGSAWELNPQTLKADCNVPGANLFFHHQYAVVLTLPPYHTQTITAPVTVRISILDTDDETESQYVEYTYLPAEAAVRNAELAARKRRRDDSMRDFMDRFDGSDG

GST-Dm-Relish = target: T5, GST-Dm-Relish (Drosophila melanogaster, UniProt Q94527 99-473)
T5 sequence: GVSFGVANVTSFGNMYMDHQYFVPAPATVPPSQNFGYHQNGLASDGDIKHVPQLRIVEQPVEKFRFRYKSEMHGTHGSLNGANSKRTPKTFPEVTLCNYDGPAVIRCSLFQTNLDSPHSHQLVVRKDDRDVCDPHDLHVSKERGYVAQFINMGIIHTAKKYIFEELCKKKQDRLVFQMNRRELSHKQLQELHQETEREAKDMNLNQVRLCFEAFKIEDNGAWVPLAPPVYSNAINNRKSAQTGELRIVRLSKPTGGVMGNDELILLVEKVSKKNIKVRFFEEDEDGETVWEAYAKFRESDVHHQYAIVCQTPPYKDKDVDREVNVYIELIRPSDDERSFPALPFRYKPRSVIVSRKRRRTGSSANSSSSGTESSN

GST-Aq-NF-kB = target: T6, GST-Aq-NF-kB (Amphimedon queenslandica, UniProt A9Y5G7 2-389)
T6 sequence: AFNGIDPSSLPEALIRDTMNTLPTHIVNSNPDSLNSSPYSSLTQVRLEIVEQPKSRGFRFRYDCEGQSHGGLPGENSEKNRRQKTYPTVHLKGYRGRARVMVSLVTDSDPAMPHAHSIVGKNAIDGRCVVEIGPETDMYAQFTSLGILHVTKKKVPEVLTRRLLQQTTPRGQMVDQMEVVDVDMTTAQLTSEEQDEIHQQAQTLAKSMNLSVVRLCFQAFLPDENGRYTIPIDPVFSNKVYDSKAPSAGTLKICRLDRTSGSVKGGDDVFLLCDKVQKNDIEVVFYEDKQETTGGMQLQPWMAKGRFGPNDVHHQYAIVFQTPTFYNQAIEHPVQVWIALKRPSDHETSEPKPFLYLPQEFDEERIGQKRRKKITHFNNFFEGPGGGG

GST-Hu-p50 = GST-Hu-p50 (Homo sapiens, UniProt P19838 7-356)
GST-Hu-p50, sequence (P19838 7-356): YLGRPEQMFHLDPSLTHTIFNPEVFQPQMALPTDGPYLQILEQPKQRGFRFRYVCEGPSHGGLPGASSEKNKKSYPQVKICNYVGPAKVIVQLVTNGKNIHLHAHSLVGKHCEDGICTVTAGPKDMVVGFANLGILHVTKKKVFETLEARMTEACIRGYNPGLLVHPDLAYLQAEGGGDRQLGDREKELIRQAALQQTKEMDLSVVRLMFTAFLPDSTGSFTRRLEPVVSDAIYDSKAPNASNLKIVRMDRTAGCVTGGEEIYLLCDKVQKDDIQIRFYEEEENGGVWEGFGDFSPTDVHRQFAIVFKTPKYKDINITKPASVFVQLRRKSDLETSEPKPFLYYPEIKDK

| Sequence | binding signal (GST-Ap-NF-kB RHD) | binding signal [1] | binding signal [2] | binding signal (GST-Co-NF-kB) | binding signal (GST-Dm-Relish) | binding signal (GST-Aq-NF-kB) | binding signal (GST-Hu-p50) |
| --- | --- | --- | --- | --- | --- | --- | --- |
| CCGATTAACATCACGGGATTTGGTGATGTTAATCGGGTCTTGATTCGCTTGACGCTGCTG | 1.89 z-score | 1.93 z-score | 1.12 z-score | 1.17 z-score | 1.79 z-score | 1.61 z-score | 2.36 z-score |
| CCGATTAACATCACAAAAGTCCCTGATGTTAATCGGGTCTTGATTCGCTTGACGCTGCTG | 7.21 z-score | 9.22 z-score | 9.85 z-score | 2.27 z-score | 7.55 z-score | 7.54 z-score | 6.52 z-score |
| CCGATTAACATCAACTTTTCCCCTGATGTTAATCGGGTCTTGATTCGCTTGACGCTGCTG | 6.24 z-score | 7.19 z-score | 10 z-score | 9 z-score | 2.99 z-score | 5.09 z-score | 5.48 z-score |
| CCGATTAACATCAAAGAAACCCCTGATGTTAATCGGGTCTTGATTCGCTTGACGCTGCTG | 6 z-score | 5.33 z-score | 5.11 z-score | 1.95 z-score | 6.23 z-score | 5.01 z-score | 5.25 z-score |
| CCGATTAACATCAGAAATTTCCCTGATGTTAATCGGGTCTTGATTCGCTTGACGCTGCTG | 5.84 z-score | 8.58 z-score | 8.13 z-score | 5.21 z-score | 4.81 z-score | 7.73 z-score | 5.92 z-score |
| CCGATTAACATCAAATTTCCCCATGATGTTAATCGGGTCTTGATTCGCTTGACGCTGCTG | 7.86 z-score | 9.05 z-score | 10.8 z-score | 9.42 z-score | 4.87 z-score | 7.31 z-score | 6.68 z-score |
| CCGATTAACATCAGGGAATCCCATGATGTTAATCGGGTCTTGATTCGCTTGACGCTGCTG | 5.36 z-score | 4.92 z-score | 4.14 z-score | 2.97 z-score | 10.4 z-score | 6.45 z-score | 4.13 z-score |
| CCGATTAACATCAATATTTTCCCTGATGTTAATCGGGTCTTGATTCGCTTGACGCTGCTG | 4.35 z-score | 6.75 z-score | 8.82 z-score | 6.01 z-score | 2.69 z-score | 4.5 z-score | 5.3 z-score |
| CCGATTAACATCAAACTCCCCCTTGATGTTAATCGGGTCTTGATTCGCTTGACGCTGCTG | 8.05 z-score | 6.74 z-score | 8.38 z-score | 6.26 z-score | 6.54 z-score | 6.59 z-score | 7.29 z-score |
| CCGATTAACATCATTAGGGGAAGTGATGTTAATCGGGTCTTGATTCGCTTGACGCTGCTG | 4.61 z-score | 5.4 z-score | 7.61 z-score | 3.41 z-score | 2.36 z-score | 4.57 z-score | 5.39 z-score |
| CCGATTAACATCACTGTTTCCCCTGATGTTAATCGGGTCTTGATTCGCTTGACGCTGCTG | 5.28 z-score | 7.06 z-score | 9.29 z-score | 7.92 z-score | 2.5 z-score | 4.25 z-score | 4.88 z-score |
| CCGATTAACATCACGGGGGATTATGATGTTAATCGGGTCTTGATTCGCTTGACGCTGCTG | 7.59 z-score | 6.57 z-score | 7 z-score | 6.84 z-score | 6.41 z-score | 5.87 z-score | 6.67 z-score |
| CCGATTAACATCAGGGGAATCACTGATGTTAATCGGGTCTTGATTCGCTTGACGCTGCTG | 8.92 z-score | 8.19 z-score | 8.51 z-score | 6.78 z-score | 10.6 z-score | 7.41 z-score | 6.51 z-score |
| CCGATTAACATCAGGGAAAAGTATGATGTTAATCGGGTCTTGATTCGCTTGACGCTGCTG | 3.35 z-score | 4.5 z-score | 6.25 z-score | 4.73 z-score | 1.56 z-score | 3.86 z-score | 2.97 z-score |
| CCGATTAACATCAACTACCCCCCTGATGTTAATCGGGTCTTGATTCGCTTGACGCTGCTG | 4.79 z-score | 2.46 z-score | 3.11 z-score | 4.43 z-score | 3.4 z-score | 3.98 z-score | 3.1 z-score |
| CCGATTAACATCAAGGGGGGTGCTGATGTTAATCGGGTCTTGATTCGCTTGACGCTGCTG | 4.44 z-score | 3.89 z-score | 3.43 z-score | 3.26 z-score | 4.11 z-score | 4.32 z-score | 4.67 z-score |
| CCGATTAACATCAGATTTCCCCCTGATGTTAATCGGGTCTTGATTCGCTTGACGCTGCTG | 8.72 z-score | 8.96 z-score | 10.8 z-score | 11 z-score | 6.42 z-score | 7.34 z-score | 7.39 z-score |
| CCGATTAACATCAAAAATCCACCTGATGTTAATCGGGTCTTGATTCGCTTGACGCTGCTG | 2.25 z-score | 2.65 z-score | 3.34 z-score | 1.26 z-score | 4.27 z-score | 3.29 z-score | 4.62 z-score |
| CCGATTAACATCAAGGGGATCCCTGATGTTAATCGGGTCTTGATTCGCTTGACGCTGCTG | 9.22 z-score | 6.41 z-score | 7.34 z-score | 3.82 z-score | 10.3 z-score | 6.69 z-score | 5.5 z-score |
| CCGATTAACATCAGGATTTACCCTGATGTTAATCGGGTCTTGATTCGCTTGACGCTGCTG | 3.04 z-score | 4.29 z-score | 3.54 z-score | 1.85 z-score | 5.15 z-score | 6.67 z-score | 3.39 z-score |
| CCGATTAACATCAGGGGGAATAATGATGTTAATCGGGTCTTGATTCGCTTGACGCTGCTG | 7.08 z-score | 7.85 z-score | 8.87 z-score | 10.1 z-score | 4.96 z-score | 5.33 z-score | 6.75 z-score |
| CCGATTAACATCAAAATTTCCCGTGATGTTAATCGGGTCTTGATTCGCTTGACGCTGCTG | 4.72 z-score | 6.89 z-score | 6.74 z-score | 6.32 z-score | 4.72 z-score | 6.67 z-score | 4.8 z-score |
| CCGATTAACATCACGGGAGTCCCTGATGTTAATCGGGTCTTGATTCGCTTGACGCTGCTG | 5.38 z-score | 3.94 z-score | 4.12 z-score | 1.57 z-score | 8.97 z-score | 5.18 z-score | 3.45 z-score |
| CCGATTAACATCAAAATTTCCCTTGATGTTAATCGGGTCTTGATTCGCTTGACGCTGCTG | 5.11 z-score | 8.26 z-score | 7.99 z-score | 5.01 z-score | 4.81 z-score | 7.6 z-score | 5.41 z-score |
